# PubChem BioAssay (EPA / NIEHS)
# Several values for one entry are separate records, joined by “and”; a condition that tells them apart may be missing. Equal entries are not always repeated. Activity calls are given as the source filed them. How the source made its calls: active means hit-call score of the fitted dose curve at least 0.9, where 1 is the maximum; inactive means score below 0.9.
# Read-out: C-C motif chemokine 2 (Homo sapiens) (UniProt P13500)
# Test: BSK_KF3CT_MCP1: BioMAP Diversity Plus: KF3CT Assay for Monocyte Chemoattractant Protein 1 (MCP1/CCL2) Biomarker Activity (AID 2283073)
# Conditions: primary human keratinocytes with fibroblasts; actives raise or lower the signal
# Procedure, shortened: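 ELISA read-out of MCP-1, 24 h post-dose, in primary human skin keratinocytes co-cultured with fibroblasts. Parallel SRB staining monitors cytotoxicity; changes fitted both directions relative to DMSO.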
Structure (SMILES),outcome,AC50
O=C(O)C(F)(F)C(F)(F)C(F)(F)C(F)(F)F,inactive,–
OCC(F)(F)C(F)(F)C(F)(F)C(F)(F)C(F)(F)C(F)(F)F,inactive,–
C=C(C)C(=O)OCCC(F)(F)C(F)(F)C(F)(F)C(F)(F)C(F)(C(F)(F)F)C(F)(F)F,inactive,–
O=P(O)(O)OCCC(F)(F)C(F)(F)C(F)(F)C(F)(F)C(F)(F)C(F)(F)F,inactive,–
O=S(=O)(OCC(F)F)C(F)(F)F,inactive,–
O=C(CC(=O)C(F)(F)C(F)(F)F)C(F)(F)F,inactive,–
C=CC(=O)OCC(F)(F)C(F)(F)C(F)(F)C(F)(F)COC(=O)C=C,–,10.9 µM (active) and 15.4 µM (active)
CCCCCCCCC(F)(F)C(F)(F)C(F)(F)C(F)(F)C(F)(F)C(F)(F)F,inactive,–
N=C(N)C(F)(F)C(F)(F)C(F)(F)C(F)(F)C(F)(F)C(F)(F)C(F)(F)F,inactive,–
O=C(O)C(F)(F)C(F)(F)F,inactive,–
FC(F)(I)C(F)(F)C(F)(F)C(F)(F)I,–,50.9 µM (active) and 46.8 µM (active) and 48.7 µM (active)
FC(F)(F)C(F)(F)C(F)(F)C(F)(F)C(F)(F)C(F)(F)C(F)(F)C(F)(F)F,inactive,–
FC(F)(F)C(F)(F)C(F)(F)N(C(F)(F)C(F)(F)C(F)(F)F)C(F)(F)C(F)(F)C(F)(F)F,inactive,–
FC(F)(F)C(F)(F)CNCC(F)(F)C(F)(F)F,inactive,–
FC(F)(F)C(F)(F)C(F)(F)C(F)(F)C(F)(F)C(F)(F)CCS,inactive,–
O=C(O)C(F)(F)C(F)(F)C(F)(F)F,inactive,–
O=C(O)C(F)(F)C(F)(F)C(F)(F)C(F)(F)C(F)(F)C(F)(F)C(F)(F)C(F)(F)Cl,–,49.4 µM (active) and 55.1 µM (active)
O=C(O)C(F)(OC(F)(F)C(F)(OC(F)(F)C(F)(OC(F)(F)C(F)(F)C(F)(F)F)C(F)(F)F)C(F)(F)F)C(F)(F)F (configuration not stated),inactive,–

Structure (SMILES),outcome,AC50
FC(F)(Br)C(F)(F)C(F)(F)C(F)(F)C(F)(F)C(F)(F)Br,inactive,–
O=C(O)C(F)(F)C(F)(F)C(F)F,inactive,–
O=C(O)C(F)(OC(F)(F)C(F)(OC(F)(F)C(F)(F)C(F)(F)F)C(F)(F)F)C(F)(F)F (configuration not stated),inactive,–
CCCCC(CC)COP(=O)(O)OCC(CC)CCCC (configuration not stated),–,31.2 µM (active) and 20 µM (active)
C=CC(F)(F)C(F)(F)C(F)(F)C(F)(F)C(F)(F)C(F)(F)C(F)(F)C(F)(F)F,inactive,–
COC(=O)CCC(F)(F)C(F)(F)C(F)(F)C(F)(F)F,inactive,–
C=CC(=O)OCC(F)(F)C(F)(F)C(F)(F)C(F)(F)C(F)(F)C(F)(F)C(F)(F)F,inactive,–
FC(F)(F)C(F)(F)C(F)(F)C(F)(F)C(F)(F)C(F)(F)CC1CO1 (configuration not stated),inactive,–
FC(F)(F)C(F)(F)C(F)(F)C(F)(F)C(F)(F)C(F)(F)C(F)(F)C(F)(F)CCS,inactive,–
OCC(F)(F)C(F)(F)C(F)(F)C(F)(F)C(F)(F)C(F)F,inactive,–
FC1CC(F)(F)C(F)(F)C1(F)F (configuration not stated),inactive,–
FC(F)(F)C(F)(F)C(F)(F)CI,inactive,–
NC(=O)C(F)(F)C(F)(F)C(F)(F)C(F)(F)F,inactive,–
C=CC(F)(F)C(F)(F)C(F)(F)C(F)(F)C(F)(F)C(F)(F)C(F)(F)C(F)(F)C=C,inactive,–
OCC(F)(F)C(F)(F)C(F)(F)C(F)F,inactive,–
OCC(F)(F)C(F)(F)C(F)(F)F,inactive,–
OCCCC(F)(F)C(F)(F)C(F)(F)F,inactive,–
O=S(=O)(OCCOC(F)(F)F)C(F)(F)F,inactive,–

# Read-out: Matrix Metallopeptidase 9 (MMP9), MMP9 (gene 4318)
# Test: BSK_KF3CT_MMP9: BioMAP Diversity Plus: KF3CT Assay for Matrix Metallopeptidase 9 (MMP9) Biomarker Activity (AID 2283074);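 on AC50: MMP9 protein level quantified by ELISA in the co-culture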
# Conditions: primary human keratinocytes with fibroblasts; actives raise or lower the signal
# Procedure, shortened: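 ELISA read-out of MMP-9 at 24 h post-dosing in a co-culture of human skin keratinocytes and foreskin fibroblasts. Gain or loss of signal was fitted in both directions against DMSO.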
Structure (SMILES),outcome,AC50
O=C(O)C(F)(F)C(F)(F)C(F)(F)C(F)(F)F,inactive,–
OCC(F)(F)C(F)(F)C(F)(F)C(F)(F)C(F)(F)C(F)(F)F,inactive,–
C=C(C)C(=O)OCCC(F)(F)C(F)(F)C(F)(F)C(F)(F)C(F)(C(F)(F)F)C(F)(F)F,inactive,–
O=P(O)(O)OCCC(F)(F)C(F)(F)C(F)(F)C(F)(F)C(F)(F)C(F)(F)F,inactive,–
O=S(=O)(OCC(F)F)C(F)(F)F,inactive,–
O=C(CC(=O)C(F)(F)C(F)(F)F)C(F)(F)F,inactive,–
C=CC(=O)OCC(F)(F)C(F)(F)C(F)(F)C(F)(F)COC(=O)C=C,–,30.9 µM (active) and 21.6 µM (active)
CCCCCCCCC(F)(F)C(F)(F)C(F)(F)C(F)(F)C(F)(F)C(F)(F)F,inactive,–
N=C(N)C(F)(F)C(F)(F)C(F)(F)C(F)(F)C(F)(F)C(F)(F)C(F)(F)F,inactive,–
O=C(O)C(F)(F)C(F)(F)F,inactive,–
FC(F)(I)C(F)(F)C(F)(F)C(F)(F)I,–,52 µM (active) and 51.2 µM (active) and 45.8 µM (active)
FC(F)(F)C(F)(F)C(F)(F)C(F)(F)C(F)(F)C(F)(F)C(F)(F)C(F)(F)F,inactive,–
FC(F)(F)C(F)(F)C(F)(F)N(C(F)(F)C(F)(F)C(F)(F)F)C(F)(F)C(F)(F)C(F)(F)F,inactive,–
FC(F)(F)C(F)(F)CNCC(F)(F)C(F)(F)F,inactive,–
FC(F)(F)C(F)(F)C(F)(F)C(F)(F)C(F)(F)C(F)(F)CCS,inactive,–
O=C(O)C(F)(F)C(F)(F)C(F)(F)F,inactive,–
O=C(O)C(F)(F)C(F)(F)C(F)(F)C(F)(F)C(F)(F)C(F)(F)C(F)(F)C(F)(F)Cl,–,37.5 µM (active) and 40.3 µM (active)
O=C(O)C(F)(OC(F)(F)C(F)(OC(F)(F)C(F)(OC(F)(F)C(F)(F)C(F)(F)F)C(F)(F)F)C(F)(F)F)C(F)(F)F (configuration not stated),inactive,–

Structure (SMILES),outcome,AC50
FC(F)(Br)C(F)(F)C(F)(F)C(F)(F)C(F)(F)C(F)(F)Br,inactive,–
O=C(O)C(F)(F)C(F)(F)C(F)F,inactive,–
O=C(O)C(F)(OC(F)(F)C(F)(OC(F)(F)C(F)(F)C(F)(F)F)C(F)(F)F)C(F)(F)F (configuration not stated),inactive,–
CCCCC(CC)COP(=O)(O)OCC(CC)CCCC (configuration not stated),–,29.5 µM (active) and 36.8 µM (active)
C=CC(F)(F)C(F)(F)C(F)(F)C(F)(F)C(F)(F)C(F)(F)C(F)(F)C(F)(F)F,inactive,–
COC(=O)CCC(F)(F)C(F)(F)C(F)(F)C(F)(F)F,inactive,–
C=CC(=O)OCC(F)(F)C(F)(F)C(F)(F)C(F)(F)C(F)(F)C(F)(F)C(F)(F)F,inactive,–
FC(F)(F)C(F)(F)C(F)(F)C(F)(F)C(F)(F)C(F)(F)CC1CO1 (configuration not stated),inactive,–
FC(F)(F)C(F)(F)C(F)(F)C(F)(F)C(F)(F)C(F)(F)C(F)(F)C(F)(F)CCS,inactive,–
OCC(F)(F)C(F)(F)C(F)(F)C(F)(F)C(F)(F)C(F)F,inactive,–
FC1CC(F)(F)C(F)(F)C1(F)F (configuration not stated),inactive,–
FC(F)(F)C(F)(F)C(F)(F)CI,inactive,–
NC(=O)C(F)(F)C(F)(F)C(F)(F)C(F)(F)F,inactive,–
C=CC(F)(F)C(F)(F)C(F)(F)C(F)(F)C(F)(F)C(F)(F)C(F)(F)C(F)(F)C=C,inactive,–
OCC(F)(F)C(F)(F)C(F)(F)C(F)F,inactive,–
OCC(F)(F)C(F)(F)C(F)(F)F,inactive,–
OCCCC(F)(F)C(F)(F)C(F)(F)F,inactive,–
O=S(=O)(OCCOC(F)(F)F)C(F)(F)F,inactive,–
